In the library only some 1.2% were active in any assay of this set; here they are far more common.
Akt phos inh = inhibitors of Akt phosphorylation. Neuro2A IGF-stimulated pAkt S473 HTRF, 20 min; hits give low values. activity change, % for hits at 50 µM. actives 0.32% (n = 360,000). AID 651550; in the data active = activity change below about -80%; inconclusive = mostly about -51% to -80%
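Single-point screen (50 µM final compound) in Neuro2A cells stimulated 20 min with 6 nM IGF at 37 deg C. After lysis, Ser473-phosphorylated Akt read by HTRF (ex 330 nm, em 615/665 nm) as the 665/615 ratio.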
Six1-Eya2 blk = blocks human Six1 binding to Eya2; Q15475+O00167; AlphaScreen GST-Six1/His-Eya2 binding, biochemical; hits give low values; activity change, % (concentration not given with the values); actives 0.56% (n = 360,000); AID 651725
Target sequence (O00167 whole entry, looked up): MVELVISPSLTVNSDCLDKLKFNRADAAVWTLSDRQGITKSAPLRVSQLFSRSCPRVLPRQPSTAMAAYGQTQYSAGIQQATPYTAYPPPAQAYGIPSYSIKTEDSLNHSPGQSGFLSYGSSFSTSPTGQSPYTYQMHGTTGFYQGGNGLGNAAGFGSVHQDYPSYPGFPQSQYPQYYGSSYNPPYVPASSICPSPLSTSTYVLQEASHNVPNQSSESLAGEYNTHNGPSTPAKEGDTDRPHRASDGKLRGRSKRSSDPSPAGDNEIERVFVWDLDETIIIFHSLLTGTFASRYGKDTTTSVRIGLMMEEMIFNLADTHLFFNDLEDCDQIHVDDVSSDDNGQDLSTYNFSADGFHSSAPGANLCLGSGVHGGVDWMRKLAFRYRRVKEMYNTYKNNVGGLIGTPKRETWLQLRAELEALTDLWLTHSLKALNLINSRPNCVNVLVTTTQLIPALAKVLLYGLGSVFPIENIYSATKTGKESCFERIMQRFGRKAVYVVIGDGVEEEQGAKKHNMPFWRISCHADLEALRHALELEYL
Target sequence (Q15475 whole entry, looked up): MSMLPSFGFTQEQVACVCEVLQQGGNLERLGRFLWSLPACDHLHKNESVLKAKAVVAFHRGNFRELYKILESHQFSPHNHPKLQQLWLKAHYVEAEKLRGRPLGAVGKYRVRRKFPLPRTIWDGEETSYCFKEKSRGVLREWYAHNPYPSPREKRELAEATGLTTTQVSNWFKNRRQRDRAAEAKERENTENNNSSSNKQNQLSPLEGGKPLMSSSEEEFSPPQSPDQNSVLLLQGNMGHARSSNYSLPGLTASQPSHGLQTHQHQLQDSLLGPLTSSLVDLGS
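Homogeneous AlphaScreen proximity assay pairing GST-Six1 with His-tagged Eya2 (added as 5X mix: 250 nM and 500 nM) in 50 mM Tris pH 8.0, 300 mM NaCl, 1 mM TCEP. Glutathione donor and nickel acceptor beads; 1 h, 37 °C, dark.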
CCT chaperon mod = changes cytosolic chaperonin activity; purified chaperonin ATPase assay, HTRF ADP detection, 30 min; activity change, % (concentration not given with the values), hits read low; actives 0.3% (n = 360,000); AID 651819; in the data active = activity change below about -30%
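Enzyme 40 or 20 nM (batch-dependent) in Tris pH 7.4/KCl/MgCl2/DTT; cpd 76 uM single point; ATP 10 uM; 30 min 37 °C; Transcreener ADP HTRF detection, 30 min RT; ratio 665/615.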
CtBP-E1A blk = CtBP/E1A binding inhibition; AlphaScreen GST-E1A/His-CtBP binding, 1536-well; hits give low values; activity change, % (no concentration beside the values); actives 0.49% (n = 340,000); AID 651724
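In 5 uL wells, 23 nL compound meets equimolar GST-E1A and His-CtBP (5X stock 125 nM each) for 2 h, 37 °C. Beads (5X, 50 ug/mL) then 1 h, 37 °C, dark.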
The depositor's hits bear a star; i = inactive; ? = inconclusive; nt = no result shown. Rule as the data show it, unless noted: active = activity change below about -65%; inconclusive = mostly about -30% to -63%; inactive = weaker than that. % is scaled to controls: 0 for no effect and ±100 for the full control effect.

SMILES | Akt phos inh | Six1-Eya2 blk | CCT chaperon mod | CtBP-E1A blk
COc1ccc(S(=O)(=O)NCCSCc2ccccc2C)cc1Br | -114%* | -3 | 0 | -3
COc1ccc(-c2nc3ccc(Br)cn3c2Cc2ccccc2)cc1OC | i | -7 | 1 | 4
Cc1c(N)c(C(C)(C)C)cc(C(C)(C)C)c1[N+](=O)[O-] | i | -18 | 2 | 1
COc1ccccc1NC(=O)CCC(=O)OCc1ccc(Cl)cc1 | i | 0 | -1 | nt
Cc1cc(C)n(C(=O)CNc2cccc(Cl)c2C)n1 | i | 9 | 1 | 3
COc1ccc(C(=O)COC(=O)c2cccs2)cc1 | i | 12 | -1 | nt
COc1ccccc1N1CCN(Cc2cc(Br)c(O)c3ncccc23)CC1 | i | -92* | -3 | -85*
O=C1C(Cl)=C(NCCc2ccccc2)C(=O)c2ccccc21 | i | -76* | -2 | -79*
Cc1cc(Cl)ccc1NC(=O)CCC(=O)O | i | 6 | -2 | -2
O=C(CN(Cc1ccco1)C(=O)CNS(=O)(=O)c1ccc(Cl)cc1)NCc1ccc(F)cc1 | i | 2 | -2 | 0
CC(=O)Nc1ccc(NC2=C/C(=N/S(=O)(=O)c3cccs3)c3ccccc3C2=O)cc1 | i | 0 | 1 | -29
CCOC(=O)Cc1nnc(NC(=O)c2ncn[nH]2)s1 | i | ? | -1 | -71*
CCOC(=O)C1=C(C)N(C)C(=O)NC1c1cc2c(cc1[N+](=O)[O-])OCO2 (stereo not given) | i | -7 | -3 | 1
S=C(NCC1CCCO1)Nc1cc(Cl)c(Cl)cc1Cl (stereo not given) | i | 14 | 0 | 0
COc1cccc(NC(=O)CSc2nnc(-c3cccs3)n2C)c1 | -107%* | 6 | 0 | 1
COc1ccc(NC(=O)CSc2nn3c(=O)c(C)nnc3s2)cc1 | i | -86* | 1 | -93*
CNC(=O)COc1ccc(Cl)c2cccnc12 | i | 4 | 0 | nt
O=[N+]([O-])c1ccc(NN=Cc2ccc(O)cc2O)nc1 | i | -69* | -2 | -74*
Cc1ccc(C(=O)Oc2ccc(/C=C3\C(=N)N4N=C(N5CCOCC5)SC4=NC3=O)cc2)cc1 | i | -88* | -3 | ?
CCc1nnc(NS(=O)(=O)c2ccc(NCc3cc(Br)ccc3O)cc2)s1 | i | -18 | -2 | -30
COc1ccccc1N1CCN(C(=O)c2ccc(Cn3c(=S)[nH]c4cc5c(cc4c3=O)OCO5)cc2)CC1 | i | 0 | -31* | 5
Cc1ccc(C(=O)CSc2nc3cccnc3n2C)cc1 | -106%* | 4 | -1 | -1
Cc1cc(C(=O)N/N=C/c2ccc(O)c([N+](=O)[O-])c2)n[nH]1 | i | 0 | 1 | -3
CC1C(=O)C(C)C(c2cc(Cl)ccc2O)NC1c1cc(Cl)ccc1O (stereo not given) | i | 2 | -2 | 6
COc1ccc(C2C3=C(CCCC3=O)Nc3nc(SCc4ccccc4)nn32)cc1OC (stereo not given) | i | 0 | -31* | 3
SMILES | Akt phos inh | Six1-Eya2 blk | CCT chaperon mod | CtBP-E1A blk
O=S(=O)(/C=C/c1ccccc1)n1cnc2ccccc21 | -118%* | 12 | 0 | 5
O=C(O)c1cc2nc3c(c(C(F)(F)F)n2n1)CCc1ccccc1-3 | -114%* | ? | 1 | -26
CCN(CC)c1ccc(Nc2nc(N3CCOCC3)c3ccccc3n2)cc1 | i | -81* | 1 | -78*
CCCc1c(C(=O)N/N=C/c2cccc3ccccc23)nnn1-c1nonc1N | i | 22 | 1 | 28
CCC1CCCCN1S(=O)(=O)c1ccc(NC(=O)CSc2ncccc2C(=O)O)cc1 (stereo not given) | i | -83* | 2 | 5
O=C(O)c1ccc(-c2nc(-c3ccccc3)c(-c3ccccc3)[nH]2)cc1 | i | -12 | 0 | 1
CN(C)c1ccc(C=C2C=Cc3ccccc32)cc1 | i | -71* | 1 | -4
COc1ccc(C(=O)NC(=S)NNC(=O)c2ccccc2O)cc1 | i | -92* | -1 | -12
C=CCNC(=O)c1ccc2c(c1)nnn2C | i | 6 | 0 | 0
COCCn1c(SCC(=O)NCC2CCCO2)nc2c(c1=O)SCC2 (stereo not given) | i | 2 | 1 | -5
N#C/C(=C(\O)c1cc(Cl)sc1Cl)c1nc2ccccc2[nH]1 | i | 3 | 0 | 4
Cc1ccccc1Nc1c(-c2ccncc2)nc2ccc(Br)cn12 | i | -9 | -1 | -6
COc1ccc(-c2nc(N)ncc2-c2ccccc2)c(O)c1 | i | -25 | -1 | -11
CCOc1cc([N+](=O)[O-])cc(/C=N/NC(=O)c2c(-c3ccccc3)noc2C)c1O | i | -91* | -3 | -92*
COc1cccc(/C=N/Nc2ncnc(Cl)c2N)c1O | i | -88* | -7 | -79*
COc1cccc(/C=N\NC(=O)C2C(=O)NCC2c2ccccc2)c1O (stereo not given) | i | -86* | 0 | -90*
Cc1ccccc1NC(=O)CSc1nn2c(=O)c(C)nnc2s1 | i | -84* | -10 | -92*
CC[C@@H](C)[C@@H](CO)NC(=O)[C@H]1O[C@@H](n2cnc3c(N)ncnc32)[C@H](O)[C@@H]1O | i | 3 | 0 | 8
Cc1ccccc1Nc1nc(N)[nH]c(=O)c1N=O | i | ? | 1 | -86*
Cc1ccc(NC2c3ncccc3C(=O)N2Cc2ccco2)c(C)c1 (stereo not given) | i | -2 | -5 | -1
COc1ccc(Cl)c2c1[nH]c1nc(SCc3ccccn3)nnc12 | i | -67* | 1 | ?
COc1cccc(C(=O)CN(C(=O)c2ccc(Cl)cc2Cl)N2C(=O)c3ccccc3C2=O)c1 | i | -2 | -6 | 3
Cc1c(CC(=O)NCC(=O)O)c(=O)oc2cc3occ(-c4ccccc4)c3cc12 | i | ? | -2 | 1
CCN(CC(=O)Nc1ccc(NC(C)=O)cc1)CC(=O)Nc1ccc(Cl)c(Cl)c1 | i | 4 | 3 | 2
Cc1cc(C)cc(NC(=S)NCC2CCCO2)c1 (stereo not given) | -115%* | 5 | -2 | -1
SMILES | Akt phos inh | Six1-Eya2 blk | CCT chaperon mod | CtBP-E1A blk
Cc1cccc(NC(=O)Oc2ccc(Cl)c3cccnc23)c1 | i | -92* | -1 | ?
COc1ccc(CCNC(=O)COC(=O)c2cnc(C)cn2)cc1 | -109%* | -2 | -2 | 14
CN(C)S(=O)(=O)N1CCCC(C(=O)c2ccc(-c3ccccc3)cc2)C1 (stereo not given) | i | -9 | 0 | -20
O=C(CCc1ccccc1)NCC(=O)N/N=C/c1ccc(O)cc1O | i | -66* | 1 | nt
CCOc1ccc(NC(=O)CSc2ccc(-c3cccnc3)nn2)cc1 | i | -16 | -2 | 3
COc1ccccc1NC(=O)Nc1cccc(C(=O)O)c1 | i | 0 | -50* | 5
CSc1nc(-c2ccc(C)cc2)[nH]c1S(=O)(=O)c1ccccc1 | -106%* | -15 | -2 | -22
S=C(Nc1ccccn1)c1ccccn1 | i | -92* | -1 | -89*
CC(=O)OCC1OC(n2c(-c3ccc(Cl)cc3)ccc(C#N)c2=S)C(OC(C)=O)C(OC(C)=O)C1OC(C)=O (stereo not given) | i | -13 | 0 | 2
CCCCn1c(N)c(N(CC)C(=O)c2c(C)noc2C)c(=O)[nH]c1=O | i | -6 | -1 | -6
CC(C)(C)c1ccc(S(=O)(=O)Nc2ccc(C(O)(C(F)(F)F)C(F)(F)F)cc2)cc1 | i | 1 | 0 | 6
